High-throughput results: PubChem BioAssay, National Center for Advancing Translational Sciences (NCATS)
The sample as a whole holds a higher share of hits than the screen did.
IL1B secr inh: inflammasome signaling inhibition, IL-1 beta readout; THP-1 LPS/ATP IL-1B secretion, AlphaLISA, 16 h; hits give low values; activity change, % at 57.5 µM; 4.7% of 360,000 active; AID 743279; in the data active = activity change below about -50%; inconclusive = mostly about -30% to -49%
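Secreted IL-1B measured by AlphaLISA bead assay after 16 h compound exposure of THP-1 cells; compounds (final up to 57.5 uM) added 1 h before LPS (250 ng/mL) and ATP (1.25 mM) stimulation; lower signal means less secretion.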
12-LOX inh: inhibitors of human 12S-lipoxygenase ALOX12. P18054. Potency, µM (doses to about 108 µM), most hits filed as inhibitors. AID 1671190. 1.1% of 580,000 active. purified 12hLO, xylenol orange hydroperoxide absorbance
Target sequence (P18054 whole entry, looked up): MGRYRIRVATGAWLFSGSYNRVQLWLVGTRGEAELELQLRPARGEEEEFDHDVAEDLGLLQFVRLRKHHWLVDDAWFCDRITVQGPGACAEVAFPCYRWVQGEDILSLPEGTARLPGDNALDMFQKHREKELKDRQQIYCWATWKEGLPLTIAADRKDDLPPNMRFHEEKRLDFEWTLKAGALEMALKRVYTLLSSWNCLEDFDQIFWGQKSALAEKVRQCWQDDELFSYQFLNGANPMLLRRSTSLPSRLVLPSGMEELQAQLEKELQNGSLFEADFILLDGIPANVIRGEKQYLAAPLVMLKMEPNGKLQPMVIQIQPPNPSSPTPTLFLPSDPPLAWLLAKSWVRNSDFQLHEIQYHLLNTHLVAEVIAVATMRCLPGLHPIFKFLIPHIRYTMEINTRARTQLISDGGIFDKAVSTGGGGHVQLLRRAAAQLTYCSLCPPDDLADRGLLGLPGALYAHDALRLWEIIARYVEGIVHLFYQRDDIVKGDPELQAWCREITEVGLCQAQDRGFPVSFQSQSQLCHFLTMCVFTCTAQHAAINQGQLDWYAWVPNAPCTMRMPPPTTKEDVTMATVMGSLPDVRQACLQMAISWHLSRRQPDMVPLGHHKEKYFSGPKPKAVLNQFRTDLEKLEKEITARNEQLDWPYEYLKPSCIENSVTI
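Hydroperoxide product was detected by ferrous iron/xylenol orange as the 573 to 405 nm absorbance ratio. Arachidonic acid at 40 uM (final) was turned over for 30 min at room temperature by 150 nM human 12hLO, pH 7.0 Hepes buffer, after 15 min compound preincubation.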
HT1080 IDH1KD tx: kills HT-1080 cells with IDH1 knockdown. HT-1080 IDH1 knockdown viability, ATP luminescence, 48 h. Potency, µM (series often up to 46.1 µM), usual class: cytotoxic. 2% of 360,000 active. AID 686971
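Cytotoxicity counter-line: IDH1KD HT-1080, 48 h, CellTiter-Glo. Curves classed by r2, magnitude and activity.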
DT40 TDP1 no CPT: qHTS for Inhibitors of human tyrosyl-DNA phosphodiesterase 1 (TDP1): qHTS in cells in absence of CPT; DT40 Tdp1-/- hTDP1 cells, no CPT, ATP luminescence, 48 h; Potency, µM (doses to about 46.2 µM), actives largely listed as inhibitors; 15% of 420,000 active; note: nearly all actives have a fitted effect of over 55% in size
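Growth kinetics read by CellTiter-Glo luminescence after ≥48 hr at 37 °C. Cells: DT40 Tdp1-/- stably carrying human TDP1, 400 per well, compound exposure in the absence of CPT (DMSO vehicle).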
HT1080NT lethal: kills 2HG-producing HT-1080-NT fibrosarcoma cells; HT-1080-NT fibrosarcoma viability, CellTiter-Glo ATP luminescence, 48 h; Potency, µM (titrated, usually from 46.1 µM), hits mostly cytotoxic; 1.6% of 360,000 active;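 note: NT is the 2HG producing partner of a matched IDH1 knockdown line; nearly all actives have a fitted effect of over 55% in size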
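Toxicity toward the 2HG-producing NT line was scored as %Activity, normalised to DMSO and no-cell wells, from CellTiter-Glo luminescence after 48 hours' treatment.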
TDP1 cell CPT: DT40-hTDP1 cell growth loss with CPT | chicken DT40 Tdp1-/-;hTDP1 cells + 20 nM CPT, ATP luminescence, 48 h | Potency, µM (series often up to 46.2 µM), most hits filed as inhibitors | 12% of 420,000 active | AID 686979; note: nearly all actives have a fitted effect of over 55% in size
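Cell growth measured by CellTiter-Glo luminescence after a minimum 48 h, 37 C compound exposure with 20 nM CPT in Tdp1-knockout DT40 cells stably expressing hTDP1, seeded 400/well; qHTS titration format.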
Hits are given with their value; . = inactive; ? = inconclusive; / = no result shown; [ ] = dose if it differs, or a comment. Unless noted, calls come from the whole dose curve; as a rule, active = well fitted curve in the direction sought with a large enough effect; inconclusive = small, poorly fitted or top-dose-only effect, or another doubt; inactive = no such curve, though single readings can be large; an effect the other way counts as inactive or inconclusive.

SMILES	IL1B secr inh	12-LOX inh	HT1080 IDH1KD tx	DT40 TDP1 no CPT	HT1080NT lethal	TDP1 cell CPT
CCc1ccc(-c2nnn(CC(=O)N(CC)Cc3ccc(Cl)s3)n2)cc1	/	.	/	/	/	/
Cc1ccc2oc(C(=O)N(Cc3cccc(Cl)c3)C3CCS(=O)(=O)C3)cc(=O)c2c1 (stereo unspecified)	/	.	/	/	/	/
O=C(NCC1CCCO1)c1cc([N+](=O)[O-])ccc1Cl (stereo unspecified)	.	.	.	.	.	.
CN(C)S(=O)(=O)c1ccc(C(=O)Nc2nnc(Cc3ccccc3)s2)cc1	.	.	23µM	.	?	.
C=CC(=O)N1C/C(=C/c2ccc(Cl)cc2)C(=O)/C(=C\c2ccc(Cl)cc2)C1	-115.2	.	2.91µM	0.411µM	5.8µM	0.231µM
COCCCNC(=O)Cc1c(C)c2c(cc(C)c3c(C)c(C)oc32)oc1=O	.	.	.	13µM	.	?
COc1cccc(CNc2nc3cc(-c4ccccc4C)sc3c(=O)n2C)c1	.	.	?	23µM	?	21µM
COc1ccc(S(=O)(=O)N2CCCCCC2)cc1N(C)S(=O)(=O)c1ccc(Cl)cc1	.	.	.	18.4µM	?	16.4µM
Nc1nccnc1C(=O)NCCc1cn2ccccc2n1	/	.	/	/	/	/
CCOc1ccc(-c2ccc(SCc3ccccn3)nn2)cc1	.	.	.	23µM	.	?
CCn1c(CN2CCN(c3cccc(Cl)c3)CC2)nc2c1c(=O)[nH]c(=O)n2C	/	.	/	18µM	/	?
C[C@H](NC(=O)C[C@@H]1c2nc(NC(=O)c3ccc(F)cc3)sc2C[C@@H]2[C@](C)(CO)[C@H](O)CC[C@]21C)c1ccccc1	/	.	/	/	/	/
Cn1c(=O)c2c(ncn2Cc2ccc(Cl)cc2Cl)n(C)c1=O	/	.	/	/	/	/
O=C(NCCCc1ccccc1F)[C@@]12CNC[C@@H]1CN(Cc1ccccc1)C2	/	.	/	/	/	/
CCCNC(=O)C1(C)CCCN(C(=O)Cc2ccc(OC)cc2)C1 (stereo unspecified)	.	.	.	.	.	.
O=C(NCCc1ccccc1)c1ccc(CSc2nc3ccncc3n2Cc2cccc(F)c2)cc1	/	.	/	12µM	/	13µM
O=S(=O)(c1ccccc1C(F)(F)F)N1CCC2(CCCNC2)C1 (stereo unspecified)	/	.	/	/	/	/
CCc1c(Cc2ccccc2)ncn1CCc1ccccc1OC	/	.	/	/	/	/
N=C(N)SCc1ccc(Cl)cc1Cl	-101	?	.	18µM	.	23µM
C=CCNCCOCCOc1ccc(Cl)cc1C(C)(C)C	-53.0	?	.	25.9µM	.	18.4µM
COc1ccc(/C=C/C(=O)c2ccc(OC)cc2OC)cc1	-105	.	.	?	.	?
COc1cc(NC(=O)C23CCCC=C2N(c2ccccc2)C(=O)CC3)cc(OC)c1 (stereo unspecified)	/	.	/	/	/	/
Cc1csc2c(N3CCN(C(=O)NC(C)(C)C)CC3)ncnc12	.	?	.	18.4µM	.	14.6µM
CC(=O)Nc1ccc(S(=O)(=O)N2CCN(C(=O)Cc3ccccc3)CC2)cc1	.	.	.	?	.	11.6µM
O=C(Nc1ccncc1)c1ccc(Cl)c(S(=O)(=O)N2CCCCC2)c1	.	/	8.2µM	16.4µM	?	13µM
SMILES	IL1B secr inh	12-LOX inh	HT1080 IDH1KD tx	DT40 TDP1 no CPT	HT1080NT lethal	TDP1 cell CPT
Cc1oc(-c2ccccc2F)nc1CN1CCC(C(=O)NC2CCCCCCC2)CC1	.	/	.	23µM	.	?
Cc1ccc(NCC(=O)Nc2cc(Cl)ccc2-n2cncn2)c(Cl)c1	/	.	/	/	/	/
Cc1ccccc1CC(=O)N1CC[C@@H]2CN(S(C)(=O)=O)[C@@H]2C1	/	.	/	/	/	/
Cc1ccc(S(=O)(=O)N2CCN(C(=O)C3COc4ccccc4O3)CC2)cc1C (stereo unspecified)	.	?	.	.	.	.
COc1ccccc1C(=O)Nc1c(C(=O)Nc2ccccc2F)oc2ccccc12	/	.	/	26µM	/	21µM
C#CCn1c(=NC(=O)c2cccs2)sc2cccc(OC)c21	.	.	.	13µM	.	?
CCC(C)(C)n1nnnc1CN(Cc1cc2cc(OC)ccc2[nH]c1=O)C1CCCC1	-53.3	.	.	?	.	?
Cc1ccc(CCNC(=O)CN(c2ccc(C)cc2)S(=O)(=O)c2c(C)noc2C)cc1	.	.	.	16.4µM	.	?
C=C/C(C)=C/CC1C(=C)CCC2C(C)(C(=O)O)CCCC12C (stereo unspecified)	.	.	.	.	.	.
CC(C)C1=NOC2(CCN(C(=O)c3ccccc3)C2)C1 (stereo unspecified)	/	.[12.5 µM]	/	/	/	/
COc1cc2cc(CN3CCC[C@@H]3CO)c(-c3cccc(Cl)c3)nc2cc1OC	/	.	/	/	/	/
CCOC(=O)c1c(C)[nH]c(CCC(=O)NCc2cc(Br)ccc2OC)c1C	/	?	/	18µM	/	?
Cc1cccc(/C=C/c2onc(C)c2[N+](=O)[O-])n1	-97	.	6.5µM	2.6µM	?	2.6µM
COc1cc(/C=N/Nc2cccc3cccnc23)cc(OC)c1O	?	.	.	16µM	.	?
Cc1ccc2c(ccn2CCC(=O)Nc2nnc(C(C)C)s2)c1	/	.	/	/	/	/
O=C(c1ccc(Cl)cc1)N1CC2(CCCN(Cc3ccc(Cl)cc3)C2)Cc2ccccc21 (stereo unspecified)	/	3.5µM	/	/	/	/
O=C(N[C@@H]1CCOC[C@H]1OCCO)c1cccc(-c2ccco2)c1	/	.	/	/	/	/
O=C(Nc1ccc2[nH]ncc2c1)c1nn(-c2ccccc2)c(=O)c2ccccc12	/	.	/	/	/	/
OC(c1ccccc1)c1nc(-c2ccc(F)c(Cl)c2)cs1 (stereo unspecified)	.	?	?	.	?	16µM
Nc1cc2c(cc1Cl)-c1ccc([N+](=O)[O-])cc1C2=NO	.	.	?	7.3µM	.	8.2µM
CC(Nc1ccc([N+](=O)[O-])cn1)c1cccc(Cl)c1 (stereo unspecified)	/	.	/	/	/	/
CC(=O)Nc1ccc(NC(=O)CN2C(=O)CCc3cc(S(=O)(=O)N4CCCCC4)ccc32)cc1	/	.	/	.	/	.
O=C(NC1CC1)[C@H]1O[C@H](CCN2CCN(Cc3ccccc3)CC2)CC[C@@H]1O	/	.	/	/	/	/
